Source: PubChem BioAssay AID488932 (Broad Institute, 2010)
Results with a measured potency or affinity are listed apart. A number with no mark means an inactive call.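 Rule for the calls: active = growth signal falls, with fitted half-maximal dose at most ten times the top valid dose; inconclusive = flat curve with a partial drop, or a poorly fitting curve; inactive = the rest, including compounds that raise signal.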

Assay: Candida albicans growth inhibition, agent alone, dose response, counter-screen for reversing antifungal drug resistance, CaCi-2 strain, no fluconazole, dry powder, set 4 (AID 488932)
Details: C. albicans CaCi-2 (fluconazole-resistant clinical isolate) growth, Alamar Blue, 48 h; series mostly up to 26 µM; activity change, negative = inhibition: at the top concentration

Compound	activity change, negative = inhibition
O=C(c1ccc(Cl)cc1)N1CCCN(c2ccnc3cc(Cl)ccc23)CC1	70.2%
O=C(c1ccc(F)cc1)N1CCN(c2ccnc3cc(Cl)ccc23)CC1	20.7%
O=C(c1ccccc1Cl)N1CCN(c2ccnc3cc(Cl)ccc23)CC1	20.5%
